Data reported in PMC8384837, “Expanding the binding specificity for RNA recognition by a PUF domain”.
Where a chain is given by its changes, count along the chain named.

Key:
Assay in all cases: yeast three-hybrid, YBZ-1, SC-Leu-His + 0.5 mM 3-AT, 4 days
Details in all cases: tags: N-Gal4 AD-HA kept; label: inside an RPR1-promoter hybrid RNA with tandem MS2 sites; ssRNA
PUM1 PUF domain R4-SFP = PUM1 PUF domain R4-SFP (Homo sapiens, UniProt Q14671 828-1176, N971S;H972F;Q975P)
Outline: (§1)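 The interaction score is the logarithmic change in variant frequency from input to selection. It uses log2, with a pseudocount of 1 for absent variants, and frequencies came from PCR-amplified, Illumina-sequenced repeat regions. The libraries were Pumilio-1 PUF domains randomized at the three base-contacting residues per repeat, co-expressed with matching RNA elements in strain YBZ-1 (LexA–MS2 coat fusion, HIS3 reporter). Plating lasted four days on SC-Leu (input) or SC-Leu-His + 0.5 mM 3-AT (selection).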

PUM1 PUF domain R4-CNG = PUM1 PUF domain R4-CNG (Homo sapiens, UniProt Q14671 828-1176, N971C;H972N;Q975G)
Outline: as §1

PUM1 PUF domain R3-RVM = PUM1 PUF domain R3-RVM (Homo sapiens, UniProt Q14671 828-1176, C935R;R936V;Q939M)
Outline: as §1

PUM1 PUF domain R3-QPR = PUM1 PUF domain R3-QPR (Homo sapiens, UniProt Q14671 828-1176, C935Q;R936P;Q939R)
Outline: as §1

PUM1 PUF domain R3-WWQ = PUM1 PUF domain R3-WWQ (Homo sapiens, UniProt Q14671 828-1176, C935W;R936W)
Outline: as §1

PUM1 PUF domain R3-RTS = PUM1 PUF domain R3-RTS (Homo sapiens, UniProt Q14671 828-1176, C935R;R936T;Q939S)
Outline: as §1

PUM1 PUF domain R7-RCN = PUM1 PUF domain R7-RCN (Homo sapiens, UniProt Q14671 828-1176, S1079R;N1080C;E1083N)
Outline: as §1

PUM1 PUF domain R1-RRM = PUM1 PUF domain R1-RRM (Homo sapiens, UniProt Q14671 828-1176, S863R;Q867M)
Outline: as §1

PUM1 PUF domain R5-NSR = PUM1 PUF domain R5-NSR (Homo sapiens, UniProt Q14671 828-1176, C1007N;R1008S;Q1011R)
Outline: as §1

PUM1 PUF domain R5-RHR = PUM1 PUF domain R5-RHR (Homo sapiens, UniProt Q14671 828-1176, C1007R;R1008H;Q1011R)
Outline: as §1

PUM1 PUF domain R4-CRR = PUM1 PUF domain R4-CRR (Homo sapiens, UniProt Q14671 828-1176, N971C;H972R;Q975R)
Outline: as §1

PUM1 PUF domain R6-TFM = target: T1, PUM1 PUF domain R6-TFM (Homo sapiens, UniProt Q14671 828-1176, N1043T;Y1044F;Q1047M)
T1 sequence: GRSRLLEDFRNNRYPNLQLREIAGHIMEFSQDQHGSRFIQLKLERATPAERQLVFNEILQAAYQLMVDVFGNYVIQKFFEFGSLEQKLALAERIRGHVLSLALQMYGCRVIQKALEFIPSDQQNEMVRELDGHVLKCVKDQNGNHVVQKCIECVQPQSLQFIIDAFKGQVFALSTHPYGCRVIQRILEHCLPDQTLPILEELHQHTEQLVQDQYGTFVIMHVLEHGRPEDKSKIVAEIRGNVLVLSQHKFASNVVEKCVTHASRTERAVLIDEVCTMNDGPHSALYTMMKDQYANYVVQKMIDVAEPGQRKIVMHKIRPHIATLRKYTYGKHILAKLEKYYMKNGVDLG
Outline: as §1

PUM1 PUF domain R6-VWG = target: T2, PUM1 PUF domain R6-VWG (Homo sapiens, UniProt Q14671 828-1176, N1043V;Y1044W;Q1047G)
T2 sequence: T1 sequence with T216V, F217W, M220G
Outline: as §1

PUM1 PUF domain R6-DWI = target: T3, PUM1 PUF domain R6-DWI (Homo sapiens, UniProt Q14671 828-1176, N1043D;Y1044W;Q1047I)
T3 sequence: T1 sequence with T216D, F217W, M220I
Outline: as §1

PUM1 PUF domain R6-VFG = target: T4, PUM1 PUF domain R6-VFG (Homo sapiens, UniProt Q14671 828-1176, N1043V;Y1044F;Q1047G)
T4 sequence: T1 sequence with T216V, M220G
Outline: as §1

PUM1 PUF domain R8-SWF = PUM1 PUF domain R8-SWF (Homo sapiens, UniProt Q14671 828-1176, N1122S;Y1123W;Q1126F)
Outline: as §1

PUM1 PUF domain R3-GWM = PUM1 PUF domain R3-GWM (Homo sapiens, UniProt Q14671 828-1176, C935G;R936W;Q939M)
Outline: as §1

PUM1 PUF domain R5-SIC = PUM1 PUF domain R5-SIC (Homo sapiens, UniProt Q14671 828-1176, C1007S;R1008I;Q1011C)
Outline: as §1

PUM1 PUF domain R5-IRP = PUM1 PUF domain R5-IRP (Homo sapiens, UniProt Q14671 828-1176, C1007I;Q1011P)
Outline: as §1

PUM1 PUF domain R3-YSG = PUM1 PUF domain R3-YSG (Homo sapiens, UniProt Q14671 828-1176, C935Y;R936S;Q939G)
Outline: as §1

GGCUAGAACUAGUGGAUCCCCCGGCGCCCGGCGGCUCGAGCCCGGGUAAGUGUAUAUAGUCUGCAUGCCGCCGGGCGCCAUGCCUGCAGGUCGACUCUAGAAAACAUG
binding signal (PUM1 PUF domain R4-SFP): 7.15 log2 enrichment (interaction score) | binding signal (PUM1 PUF domain R4-CNG): 4.94 log2 enrichment (interaction score)

GGCUAGAACUAGUGGAUCCCCCGGCGCCCGGCGGCUCGAGCCCGGGUAAGUGUAAUUAGUCUGCAUGCCGCCGGGCGCCAUGCCUGCAGGUCGACUCUAGAAAACAUG
binding signal (PUM1 PUF domain R3-RVM): 2.43 log2 enrichment (interaction score) | binding signal (PUM1 PUF domain R3-QPR): 5.15 log2 enrichment (interaction score) | binding signal (PUM1 PUF domain R3-WWQ): 2.48 log2 enrichment (interaction score) | binding signal (PUM1 PUF domain R3-RTS): 3.18 log2 enrichment (interaction score)

GGCUAGAACUAGUGGAUCCCCCGGCGCCCGGCGGCUCGAGCCCGGGUAAGUCUAAAUAGUCUGCAUGCCGCCGGGCGCCAUGCCUGCAGGUCGACUCUAGAAAACAUG
binding signal (PUM1 PUF domain R7-RCN): 2.67 log2 enrichment (interaction score)

GGCUAGAACUAGUGGAUCCCCCGGCGCCCGGCGGCUCGAGCCCGGGUAAGUGUAAAUCGUCUGCAUGCCGCCGGGCGCCAUGCCUGCAGGUCGACUCUAGAAAACAUG
binding signal (PUM1 PUF domain R1-RRM): 2.95 log2 enrichment (interaction score)

GGCUAGAACUAGUGGAUCCCCCGGCGCCCGGCGGCUCGAGCCCGGGUAAGUGUUAAUAGUCUGCAUGCCGCCGGGCGCCAUGCCUGCAGGUCGACUCUAGAAAACAUG
binding signal (PUM1 PUF domain R5-NSR): 4.06 log2 enrichment (interaction score) | binding signal (PUM1 PUF domain R5-RHR): 4.52 log2 enrichment (interaction score)

GGCUAGAACUAGUGGAUCCCCCGGCGCCCGGCGGCUCGAGCCCGGGUAAGUGUACAUAGUCUGCAUGCCGCCGGGCGCCAUGCCUGCAGGUCGACUCUAGAAAACAUG
binding signal (PUM1 PUF domain R4-SFP): 6.2 log2 enrichment (interaction score) | binding signal (PUM1 PUF domain R4-CRR): 3.13 log2 enrichment (interaction score) | binding signal (PUM1 PUF domain R4-CNG): 2.39 log2 enrichment (interaction score)

GGCUAGAACUAGUGGAUCCCCCGGCGCCCGGCGGCUCGAGCCCGGGUAAGUGAAAAUAGUCUGCAUGCCGCCGGGCGCCAUGCCUGCAGGUCGACUCUAGAAAACAUG
binding signal (PUM1 PUF domain R6-TFM): 2.84 log2 enrichment (interaction score) | binding signal (PUM1 PUF domain R6-VWG): 6.85 log2 enrichment (interaction score) | binding signal (PUM1 PUF domain R6-DWI): 2.33 log2 enrichment (interaction score) | binding signal (PUM1 PUF domain R6-VFG): 7.53 log2 enrichment (interaction score)

GGCUAGAACUAGUGGAUCCCCCGGCGCCCGGCGGCUCGAGCCCGGGUAAGUGUCAAUAGUCUGCAUGCCGCCGGGCGCCAUGCCUGCAGGUCGACUCUAGAAAACAUG
binding signal (PUM1 PUF domain R5-NSR): 4.06 log2 enrichment (interaction score)

GGCUAGAACUAGUGGAUCCCCCGGCGCCCGGCGGCUCGAGCCCGGGUAAGCGUAAAUAGUCUGCAUGCCGCCGGGCGCCAUGCCUGCAGGUCGACUCUAGAAAACAUG
binding signal (PUM1 PUF domain R8-SWF): 1.73 log2 enrichment (interaction score)

GGCUAGAACUAGUGGAUCCCCCGGCGCCCGGCGGCUCGAGCCCGGGUAAGUGUAAAUAGUCUGCAUGCCGCCGGGCGCCAUGCCUGCAGGUCGACUCUAGAAAACAUG
binding signal (PUM1 PUF domain R3-GWM): 2.49 log2 enrichment (interaction score) | binding signal (PUM1 PUF domain R8-SWF): 2.33 log2 enrichment (interaction score) | binding signal (PUM1 PUF domain R5-SIC): 3.43 log2 enrichment (interaction score) | binding signal (PUM1 PUF domain R6-VWG): 2.67 log2 enrichment (interaction score) | binding signal (PUM1 PUF domain R4-CNG): 2.92 log2 enrichment (interaction score) | binding signal (PUM1 PUF domain R5-IRP): 2.35 log2 enrichment (interaction score) | binding signal (PUM1 PUF domain R6-VFG): 3.57 log2 enrichment (interaction score) | binding signal (PUM1 PUF domain R5-RHR): 1.95 log2 enrichment (interaction score)

GGCUAGAACUAGUGGAUCCCCCGGCGCCCGGCGGCUCGAGCCCGGGUAAGUGUAAGUAGUCUGCAUGCCGCCGGGCGCCAUGCCUGCAGGUCGACUCUAGAAAACAUG
binding signal (PUM1 PUF domain R3-GWM): 1.14 log2 enrichment (interaction score) | binding signal (PUM1 PUF domain R3-WWQ): 5.35 log2 enrichment (interaction score) | binding signal (PUM1 PUF domain R3-YSG): 2.43 log2 enrichment (interaction score)

GGCUAGAACUAGUGGAUCCCCCGGCGCCCGGCGGCUCGAGCCCGGGUAAGUGUAAAUUGUCUGCAUGCCGCCGGGCGCCAUGCCUGCAGGUCGACUCUAGAAAACAUG
binding signal (PUM1 PUF domain R1-RRM): 1.41 log2 enrichment (interaction score)
